Laboratory results from PubChem BioAssay (NCATS).
Values joined by “and” are separate entries in the source; they are usually repeats but may differ in a detail not shown here. Equal entries are not always repeated. Inconclusive results are not listed. Active and inactive are the calls of the source. Unless noted, the call rests on the fitted dose curve; in most records, active means well fitted curve in the direction sought with a large enough effect; inconclusive means small, poorly fitted or top-dose-only effect, or another doubt; inactive means no such curve, though single readings can be large; an effect the other way counts as inactive or inconclusive.

Key:
[1] = molecular target: T1, Hexokinase-4 (Homo sapiens) + Glucokinase regulatory protein (Homo sapiens) (UniProt P35557+Q14397); test: qHTS assay for inhibitors of recombinant human GCK-GKRP interaction: ADP-Glo assay (AID 743206);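 further: plate controls were DMSO plus enzyme for no effect and no enzyme for full effect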
Summary of the method: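 Pin-transferred compounds meet a 15 nM GST-GCK/15 nM FLAG-GKRP/2 uM S6P mix (dispense concentrations). ATP is then added to 0.4 mM final with 5 mM glucose, and the reaction runs 60 min at room temperature. ADP is quantified luminescently.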

[2] = molecular target: T1, Hexokinase-4 (Homo sapiens) + Glucokinase regulatory protein (Homo sapiens); test: qHTS assay for inhibitors of recombinant human GCK-GKRP interaction: HTRF assay (AID 743207);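 further: 0% = DMSO with GCK present and -100% = DMSO wells lacking GCK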
Summary of the method: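 Steps: dispense GCK–GKRP complex (5 nM each, GST- and FLAG-tagged) with 2 uM S6P; pin in compounds; add XL665/Eu-cryptate-labelled antibodies; incubate 60 min at room temperature; read time-resolved FRET at 665 and 615 nm.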

[3] = qHTS Assay for Identifying Gametocytocidal Compounds (AID 743244);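 further: on the % scale 0 is the no-effect control and ±100 the full control effect; actives lower the fluorescent signal which means gametocytes are killed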; conditions: P. falciparum 3D7 stage III-V gametocytes, alamarBlue, 72 h; max response: active compounds read low
Summary of the method: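 A resazurin-based viability read-out was applied to mature P. falciparum gametocytes: 72 h compound treatment, then 24 h dye incubation, with falling fluorescence signalling gametocytocidal effect.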

[4] = molecular target: Atrial natriuretic peptide receptor 1 (Homo sapiens) (UniProt P16066); test: Natriuretic polypeptide receptor (hNpr1) antagonism - Pilot screen (AID 1347049; calls by dose curve;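 further: HEK293 cells with hNpr1 and GloSensor cGMP luciferase stimulated by 0.1 nM hNppA; agonist-evoked cGMP luminescence read 20 min after hNppA addition; series mostly up to about 58 µM; on the % scale 0 is the no-effect control and ±100 the full control effect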)
Summary of the method: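 Cells expressing receptor plus cGMP biosensor are seeded and incubated overnight at 37C, then loaded with GloSensor reagent (2% final) at room temperature for 2 h. Library compounds go on for 30 min. A pre-read precedes agonist (hNppA, 0.1 nM final) and a 20-min readout.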

[5] = molecular target: Atrial natriuretic peptide receptor 2 (Homo sapiens) (UniProt P20594); test: Natriuretic polypeptide receptor (hNpr2) antagonism - Pilot subtype selectivity assay (AID 1347050; calls by dose curve; further: on the % scale 0 is the no-effect control and ±100 the full control effect)
Summary of the method: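 Read-out: GloSensor luminescence (CCD imager), baseline vs post-stimulation. HEK293 cells expressing hNpr2; compounds pre-incubated 30-50 min at ambient temperature; hNppC 1 nM final, 20 min.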

[6] = molecular target: Parathyroid hormone/parathyroid hormone-related peptide receptor (Homo sapiens) (UniProt Q03431); test: qHTS for PTHR1 Agonists: Optimization Screen against the NCGC LOPAC library (AID 1347079);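 further: GloSensor cAMP luminescence in HEK-293 GP2 cells expressing human PTHR1 with IBMX; 0% is about no effect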
Summary of the method: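 Signal increase flags agonism. GP2 cells, derived from HEK-293, express human PTHR1 and a GloSensor cAMP construct.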

[7] = molecular target: N-terminal Xaa-Pro-Lys N-methyltransferase 1 (Homo sapiens) (UniProt Q9BV86); test: qHTS Assay for Inhibitors of N-terminal methyltransferase 1 (NTMT1): LOPAC validation of the NTMT1 SAHH-coupled ThioGlo3 Assay (AID 1347143);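 further: SAH from peptide methylation measured as thiol fluorescence via SAHH coupling and ThioGlo3; potency means the concentration at half of the fitted maximal effect; nearly all actives have a fitted effect of over 70% in size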
Summary of the method: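 In this qHTS pilot against the LOPAC set, 125nM NTMT1 met compounds tested at multiple concentrations, and fluorescence was normalized to background.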

[8] = system: Zika virus NS2B-NS3 protease; test: Primary screen GU AMC qHTS for Zika virus inhibitors (AID 1347154); further: nearly all actives have a fitted effect of over 70% in size
Summary of the method: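 Unlinked Zika NS2B hydrophilic domain/NS3 protease domain noncovalent complex (25 nM final) in 10 mM Tris-HCl pH 8.0, 0.01% Tween 20, with AMC peptide substrate. Fluorescence (ex 340, em 450 nm) change over 15 min, room temperature; percent inhibition fitted to 4-parameter Hill equation.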

[9] = molecular target: Lysine-specific demethylase 5B (Homo sapiens) (UniProt Q9UGL1); test: Optimization screen for KDM5B Histone Demethylases FDH coupled qHTS against the LOPAC library (AID 1347166); further: 0% is about no effect
Summary of the method: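 KDM5BDeltaAP (200nM final) in 50mM HEPES pH 7.5, 0.01% Tween-20 was preincubated with compound for 10 min at room temperature. A substrate mix of 12.5uM H3K4Me3, 25uM a-ketoglutarate, ascorbate, Fe2+, NAD+ and formaldehyde dehydrogenase was then added. NADH fluorescence (340/450 nm) was read initially and after 30 min.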

[10] = qHTS to identify inhibitors of the type 1 interferon - major histocompatibility complex class I in skeletal muscle: primary screen against the NCATS LOPAC collection (AID 1347405);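 further: human myoblasts with HiBiT tag on endogenous HLA-B stimulated by IFN-beta; lytic HiBiT luminescence reporting HLA-B protein level; potency means the concentration at half of the fitted maximal effect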
Summary of the method: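 IFN-beta-stimulated (4 ng/ml) HLA-B HiBiT knock-in myoblasts, compound-treated 24 hrs up to 46 uM final; signal via LgBiT complementation and furimazine luminescence.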

[11] = qHTS for inhibitors of adenylyl cyclases using a fission yeast platform: a pilot screen against the NCATS LOPAC library (AID 1347410);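 further: plate controls were DMSO vehicle for no effect and DPI positive control for full effect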
Summary of the method: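 Growth medium went into the plates first, then compounds were pinned (final up to 57 µM), then CHP2027 yeast were added. Plates were incubated overnight (18 h) at 30C in the dark, and GFP was measured by laser scanning cytometry.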

[12] = Validation qHTS assay for inhibitors of Activation Induced Cytidine Deaminase (AID): UDG Counterscreen signal (AID 1347427); further: 0% is about no effect
Summary of the method: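 Fluorescence at 560 nm excitation, 665 nm emission reports UDG signal after 250 mM NaOH (2x) addition and 30 min. Enzymes (AID 1 uM, UDG 2 U/mL, at 4/3x) preincubated 10 min with compound, then 4 h with 4x 250 nM DJC20/DJC23 substrate at room temperature.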

[13] = molecular target: Single-stranded DNA cytosine deaminase (Homo sapiens) (UniProt Q9GZX7); test: Validation qHTS assay for inhibitors of Activation Induced Cytidine Deaminase (AID): AID signal (AID 1347429); further: on the % scale 0 is the no-effect control and ±100 the full control effect
Summary of the method: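 Compounds (up to 114 uM final) are tested against AID plus UDG using DJC20/DJC23 FRET substrate. Reactions incubate 4 hr at room temperature, receive NaOH for 30 min, and are read at Ex 540/Em 590 nm.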

[14] = Primary qHTS for inhibitors of La Crosse Virus (LACV) - induced cell death in SH-SY5Y cells (AID 1508616);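 further: top concentration of the series differs between compounds; 0% = infected DMSO wells and 100% = uninfected DMSO wells; higher means more rescue of cells from virus-induced death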
Summary of the method: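 Screening measures cell viability in LACV-infected SH-SY5Y cultures. Compound was added before virus (0.01 MOI), and ATP was detected by luminescence 6 days later.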

[15] = Counterscreen qHTS for small molecule stabilizers of the endoplasmic reticulum resident proteome: GLuc-NoTag assay (AID 1508627); further: potency means the concentration at half of the fitted maximal effect
Summary of the method: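 Secreted GLuc lacking the SERCaMP modification is measured in SH-SY5Y cells exposed to compound for 19 h and then to thapsigargin (100 nM, 4 h) to deplete ER calcium; hits retested at 11 concentrations, up to 76.6 uM.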

[16] = Confirmatory qHTS for small molecule stabilizers of the endoplasmic reticulum resident proteome: Secreted ER Calcium Modulated Protein (SERCaMP) assay (AID 1508628); further: potency means the concentration at half of the fitted maximal effect; nearly all actives have a fitted effect of over 40% in size
Summary of the method: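 GLuc-SERCaMP-expressing SH-SY5Y cells, pretreated 16 h with compound, are challenged with thapsigargin to empty ER calcium stores; after 4 h, coelenterazine is added directly to the medium and luminescence is imaged.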

[17] = Cell Viability qHTS for small molecule stabilizers of the endoplasmic reticulum resident proteome (AID 1508629); conditions: cell viability counter-screen, 100 nM thapsigargin for final 4 h;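 further: human SH-SY5Y neuroblastoma cells carrying the GLuc-SERCaMP reporter; compound exposure about 46 h in total before the viability read; on the % scale 0 is the no-effect control and ±100 the full control effect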
[18] = molecular target: Papain (Carica papaya) (UniProt P00784); test: Primary qHTS assay for inhibitors of the protease papain (AID 1645873)
[19] = molecular target: Glutathione peroxidase 1 (Homo sapiens) (UniProt P07203); test: Primary qHTS Assay for Inhibitors of Recombinant Selenoprotein Glutathione Peroxidase 1 (GPX1) (AID 1845191); further: nearly all actives have a fitted effect of over 65% in size
Summary of the method: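 GPX1 10 nM, GR 100 nM, GSH 1 mM, NADPH 0.5 mM, CHP 0.5 mM (final). 30-min cpd preincubation, RT. Ex340/Em450 read t=0, t=15 min.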

[20] = molecular target: Phospholipid hydroperoxide glutathione peroxidase GPX4 (Homo sapiens) (UniProt P36969); test: Primary qHTS Assay for Inhibitors of Recombinant Selenoprotein Glutathione Peroxidase 4 (GPX4) (AID 1845192); conditions: outcome: dose series up to 50 µM unless noted; further: nearly all actives have a fitted effect of over 65% in size
Summary of the method: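 qHTS, GR-coupled: GPX4 200 nM + cpd 30 min RT → GSH 1 mM, NADPH 0.5 mM, GR 100 nM → CHP 0.5 mM start; fluor 340/450 at t0 and t15 min; no-enzyme wells as control.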

[21] = qHTS assay to identify inhibitors of the type 1 interferon - major histocompatibility complex class I in skeletal muscle: Counter screen cell viability and HiBit confirmation (AID 1347412); conditions: iHSKM muscle cells + IFN-b, HiBiT or CellTiter-Glo, 24 h; HiBiT; further: potency means the concentration at half of the fitted maximal effect; nearly all actives have a fitted effect of over 60% in size
Summary of the method: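 Myoblasts (C25cl48, HLA-B HiBiT) seeded in medium without dexamethasone, IFN-b 4 ng/ml added except unstimulated columns; 1 hr later compounds pinned (12-pt 1:3, top 46 uM final). Incubated 24 hrs, lysed 10 min, luminescence measured.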

T1 sequence (P35557 whole entry, looked up): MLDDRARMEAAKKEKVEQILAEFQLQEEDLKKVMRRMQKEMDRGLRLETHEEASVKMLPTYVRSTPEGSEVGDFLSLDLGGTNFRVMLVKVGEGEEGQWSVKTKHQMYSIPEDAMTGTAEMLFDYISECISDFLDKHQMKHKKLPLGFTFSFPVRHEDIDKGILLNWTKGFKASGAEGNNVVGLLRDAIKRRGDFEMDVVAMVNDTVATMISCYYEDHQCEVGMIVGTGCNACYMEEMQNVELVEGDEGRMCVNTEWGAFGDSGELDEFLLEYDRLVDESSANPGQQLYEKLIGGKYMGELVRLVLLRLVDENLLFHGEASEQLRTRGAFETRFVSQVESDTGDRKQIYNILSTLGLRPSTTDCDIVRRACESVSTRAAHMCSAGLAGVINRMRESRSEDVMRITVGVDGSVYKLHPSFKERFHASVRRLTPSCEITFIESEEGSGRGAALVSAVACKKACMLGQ
T1 sequence (Q14397 whole entry, looked up): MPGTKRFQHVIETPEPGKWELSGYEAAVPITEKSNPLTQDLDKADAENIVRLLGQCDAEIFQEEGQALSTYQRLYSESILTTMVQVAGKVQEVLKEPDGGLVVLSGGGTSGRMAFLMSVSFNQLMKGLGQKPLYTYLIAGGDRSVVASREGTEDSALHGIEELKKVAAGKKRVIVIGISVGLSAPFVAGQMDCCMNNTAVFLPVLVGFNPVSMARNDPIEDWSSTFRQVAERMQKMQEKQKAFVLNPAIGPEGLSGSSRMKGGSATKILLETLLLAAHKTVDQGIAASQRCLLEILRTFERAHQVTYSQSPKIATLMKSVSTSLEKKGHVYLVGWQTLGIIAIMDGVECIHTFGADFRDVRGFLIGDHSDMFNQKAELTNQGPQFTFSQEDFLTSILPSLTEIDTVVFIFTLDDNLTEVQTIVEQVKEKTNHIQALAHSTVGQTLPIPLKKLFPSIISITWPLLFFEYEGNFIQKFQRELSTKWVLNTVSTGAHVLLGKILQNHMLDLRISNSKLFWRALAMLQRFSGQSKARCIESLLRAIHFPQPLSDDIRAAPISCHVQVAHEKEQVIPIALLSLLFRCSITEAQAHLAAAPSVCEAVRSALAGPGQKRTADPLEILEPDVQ
Sequence of Lysine-specific demethylase 5B (Homo sapiens) (Q9UGL1 whole entry, looked up): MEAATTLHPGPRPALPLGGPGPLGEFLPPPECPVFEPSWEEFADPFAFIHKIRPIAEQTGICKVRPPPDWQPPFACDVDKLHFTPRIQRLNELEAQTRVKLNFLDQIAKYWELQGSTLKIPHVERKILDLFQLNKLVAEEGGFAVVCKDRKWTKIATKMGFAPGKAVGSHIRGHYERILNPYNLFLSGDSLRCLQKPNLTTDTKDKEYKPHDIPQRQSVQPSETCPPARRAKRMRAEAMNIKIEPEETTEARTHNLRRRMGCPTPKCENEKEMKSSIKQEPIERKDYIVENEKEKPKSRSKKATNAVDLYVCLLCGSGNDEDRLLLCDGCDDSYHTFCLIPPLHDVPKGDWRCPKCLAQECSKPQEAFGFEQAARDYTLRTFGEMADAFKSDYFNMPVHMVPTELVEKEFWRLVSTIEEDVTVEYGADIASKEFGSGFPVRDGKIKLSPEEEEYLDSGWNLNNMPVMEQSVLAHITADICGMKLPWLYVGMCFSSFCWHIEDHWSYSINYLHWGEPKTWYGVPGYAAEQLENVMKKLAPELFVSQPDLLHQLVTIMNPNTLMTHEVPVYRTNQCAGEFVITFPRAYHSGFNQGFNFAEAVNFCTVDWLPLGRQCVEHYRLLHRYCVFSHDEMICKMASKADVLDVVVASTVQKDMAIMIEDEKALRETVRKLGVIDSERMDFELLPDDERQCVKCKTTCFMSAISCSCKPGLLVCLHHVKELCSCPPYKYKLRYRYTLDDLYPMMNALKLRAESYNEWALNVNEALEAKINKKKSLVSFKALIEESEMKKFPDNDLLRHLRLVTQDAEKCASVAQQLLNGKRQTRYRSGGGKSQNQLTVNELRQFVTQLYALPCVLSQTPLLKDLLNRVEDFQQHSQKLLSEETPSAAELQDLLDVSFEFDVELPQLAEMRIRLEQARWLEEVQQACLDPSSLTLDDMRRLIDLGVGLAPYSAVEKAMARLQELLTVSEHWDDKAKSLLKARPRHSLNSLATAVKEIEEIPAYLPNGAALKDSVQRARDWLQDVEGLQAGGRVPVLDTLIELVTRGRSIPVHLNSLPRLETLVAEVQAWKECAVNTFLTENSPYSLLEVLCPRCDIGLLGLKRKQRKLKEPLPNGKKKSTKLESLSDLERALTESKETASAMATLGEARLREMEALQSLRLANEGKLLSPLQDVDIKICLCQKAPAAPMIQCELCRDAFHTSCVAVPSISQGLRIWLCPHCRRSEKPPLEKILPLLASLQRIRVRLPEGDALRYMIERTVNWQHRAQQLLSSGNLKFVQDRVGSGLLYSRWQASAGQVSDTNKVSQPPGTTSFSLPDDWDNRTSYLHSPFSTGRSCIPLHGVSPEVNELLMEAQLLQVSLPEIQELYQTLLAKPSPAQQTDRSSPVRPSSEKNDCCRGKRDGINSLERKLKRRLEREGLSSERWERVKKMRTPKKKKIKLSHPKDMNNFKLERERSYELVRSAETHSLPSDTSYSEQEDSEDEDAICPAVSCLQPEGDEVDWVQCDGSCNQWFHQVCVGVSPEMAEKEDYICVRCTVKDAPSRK
Sequence of Atrial natriuretic peptide receptor 2 (Homo sapiens) (P20594 whole entry, looked up): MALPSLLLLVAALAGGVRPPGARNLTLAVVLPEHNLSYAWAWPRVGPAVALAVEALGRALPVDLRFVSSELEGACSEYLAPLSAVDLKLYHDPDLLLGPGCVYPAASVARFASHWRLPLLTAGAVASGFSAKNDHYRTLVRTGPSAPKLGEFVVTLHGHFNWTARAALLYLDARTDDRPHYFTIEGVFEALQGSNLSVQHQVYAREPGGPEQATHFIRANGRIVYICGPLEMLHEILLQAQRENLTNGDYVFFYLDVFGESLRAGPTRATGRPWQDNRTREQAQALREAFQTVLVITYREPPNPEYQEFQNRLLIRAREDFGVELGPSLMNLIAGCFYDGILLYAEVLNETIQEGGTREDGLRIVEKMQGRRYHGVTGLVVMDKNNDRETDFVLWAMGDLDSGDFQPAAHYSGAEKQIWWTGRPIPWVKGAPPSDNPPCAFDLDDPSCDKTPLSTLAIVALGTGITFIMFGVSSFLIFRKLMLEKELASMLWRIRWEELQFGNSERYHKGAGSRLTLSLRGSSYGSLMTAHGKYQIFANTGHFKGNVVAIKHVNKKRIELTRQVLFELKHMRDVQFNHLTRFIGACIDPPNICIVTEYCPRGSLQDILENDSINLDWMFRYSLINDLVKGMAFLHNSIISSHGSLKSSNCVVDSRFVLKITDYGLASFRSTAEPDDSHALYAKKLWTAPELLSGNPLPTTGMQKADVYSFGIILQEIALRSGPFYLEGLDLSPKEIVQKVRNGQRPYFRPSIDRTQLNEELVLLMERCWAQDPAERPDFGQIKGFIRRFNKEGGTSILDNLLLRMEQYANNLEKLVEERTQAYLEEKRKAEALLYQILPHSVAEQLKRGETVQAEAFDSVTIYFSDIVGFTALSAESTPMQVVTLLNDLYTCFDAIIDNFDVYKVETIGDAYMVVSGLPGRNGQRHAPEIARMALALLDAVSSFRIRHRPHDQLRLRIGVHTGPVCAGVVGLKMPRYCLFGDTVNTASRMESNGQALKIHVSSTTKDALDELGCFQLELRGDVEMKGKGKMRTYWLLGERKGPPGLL
Sequence of Parathyroid hormone/parathyroid hormone-related peptide receptor (Homo sapiens) (Q03431 whole entry, looked up): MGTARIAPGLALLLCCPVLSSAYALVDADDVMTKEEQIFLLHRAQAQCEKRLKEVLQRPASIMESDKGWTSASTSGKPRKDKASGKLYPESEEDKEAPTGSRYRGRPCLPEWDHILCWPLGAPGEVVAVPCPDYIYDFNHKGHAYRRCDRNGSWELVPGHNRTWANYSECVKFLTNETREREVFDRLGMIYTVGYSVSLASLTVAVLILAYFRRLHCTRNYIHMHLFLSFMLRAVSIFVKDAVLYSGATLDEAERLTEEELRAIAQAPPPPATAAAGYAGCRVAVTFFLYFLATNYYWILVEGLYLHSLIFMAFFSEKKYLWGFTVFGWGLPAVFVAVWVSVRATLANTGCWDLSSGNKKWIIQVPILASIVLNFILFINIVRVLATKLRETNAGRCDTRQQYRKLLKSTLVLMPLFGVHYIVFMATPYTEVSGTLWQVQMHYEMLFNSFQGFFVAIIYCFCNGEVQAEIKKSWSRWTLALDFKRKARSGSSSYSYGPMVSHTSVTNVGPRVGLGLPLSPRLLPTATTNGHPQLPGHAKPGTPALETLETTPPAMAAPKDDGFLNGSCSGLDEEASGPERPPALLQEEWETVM
Sequence of Papain (Carica papaya) (P00784 whole entry, looked up): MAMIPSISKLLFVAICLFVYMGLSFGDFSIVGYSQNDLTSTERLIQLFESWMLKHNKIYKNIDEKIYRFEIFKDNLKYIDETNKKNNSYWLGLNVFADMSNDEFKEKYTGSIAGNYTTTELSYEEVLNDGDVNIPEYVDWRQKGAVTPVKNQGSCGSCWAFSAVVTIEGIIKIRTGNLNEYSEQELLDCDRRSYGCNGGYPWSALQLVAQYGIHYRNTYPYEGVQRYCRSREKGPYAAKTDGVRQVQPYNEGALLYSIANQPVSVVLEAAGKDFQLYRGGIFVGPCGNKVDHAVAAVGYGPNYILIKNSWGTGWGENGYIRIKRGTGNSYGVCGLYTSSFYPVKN
Sequence of Glutathione peroxidase 1 (Homo sapiens) (P07203 whole entry, looked up): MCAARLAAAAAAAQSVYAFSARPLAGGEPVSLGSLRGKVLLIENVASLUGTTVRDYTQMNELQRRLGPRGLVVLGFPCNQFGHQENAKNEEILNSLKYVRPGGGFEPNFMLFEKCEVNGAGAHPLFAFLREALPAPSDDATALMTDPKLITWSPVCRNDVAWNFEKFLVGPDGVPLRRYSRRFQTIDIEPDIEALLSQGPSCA
Sequence of Phospholipid hydroperoxide glutathione peroxidase GPX4 (Homo sapiens) (P36969 whole entry, looked up): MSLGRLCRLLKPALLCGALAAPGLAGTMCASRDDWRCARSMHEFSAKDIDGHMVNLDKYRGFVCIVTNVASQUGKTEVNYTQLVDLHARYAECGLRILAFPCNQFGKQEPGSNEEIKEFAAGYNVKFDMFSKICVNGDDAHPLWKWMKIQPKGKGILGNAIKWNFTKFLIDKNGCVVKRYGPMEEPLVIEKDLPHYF

O=Nc1c(-c2c(O)[nH]c3ccccc23)[nH]c2ccccc12
inactive: outcome [1] | outcome [2] | max response [3] 1.55% | Potency [4] | Potency [5] | outcome [6] | Potency [8] | outcome [9] | outcome [11] | outcome [12] | Potency [13] | outcome [14] | max response [17] -10.5% | Potency [18] | Potency [19] | Potency [20]
active: Potency [7] 20 µM | Potency [10] 11.2 µM | Potency [15] 15.8 µM | Potency [16] 28.2 µM and 4.47 µM | Potency [21] 14 µM
